From PubChem BioAssay AID624351 (Southern Research Specialized Biocontainment Screening …, 2012) come the findings set out here.

Broadly, the IC50 is the concentration needed to halve the response being measured. Usually inhibition stands for the change of the read-out against control, counted positive when it falls.

Molecules are shown by their SMILES. Hit rate of the full screen: of about 2,400 compounds, about 1,400 (58%) were called active. The set was probably picked from earlier hits. This is one part of the list. A number with no mark means an inactive call.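 Rule for the calls: active = inhibition of 30% or more at any tested dose; inconclusive = primary hits over the limit that were never retested; inactive = the rest.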

This experiment can be described thus: ADP Hunter readout inhibition without MgcRacGAP – biochemical, coupled enzyme counter-screen, artefact control for MgcRacGAP inhibitor project, dose response (AID 624351).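 For inhibition: 0% = median positive control wells and 100% = median negative control wells.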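 Note: signal is the ADP detection kit reading of free GDP without any GAP enzyme.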 To be noted: fluorescence, no MgcRacGAP; series mostly up to 80 µM; inhibition: at the top concentration. A general note: Counterscreens check selectivity or assay interference.
Take `COc1cc(/C=N/Nc2cc(C)nc(NS(=O)(=O)c3ccccc3)n2)ccc1O`: the IC50 was 41 µM (active). For `Oc1ccc(/C=N/Nc2nn3cnnc3c3ccccc23)cc1`, the IC50 was 23.3 µM (active). Same read-out and setting: as for `Cc1ccc(/C=N/n2c(-c3cccnc3)n[nH]c2=S)s1`, the figure is 43.8 µM (active). For the compound `C/C=C/C=C/C(=O)[C@@H]1[C@@H]([C@]2(C)OC(=O)C(C)=C2O)[C@H]2/C(=C(O)/C=C/C=C/C)C(=O)[C@]1(C)C(=O)C2(C)O` (stereo not given in full), the “inhibition” value was -21.4%. In the case of `CCN(c1ccccc1)S(=O)(=O)c1ccc(Cl)c(NC(=O)CN(C)C2CCN(C)CC2)c1`, the “inhibition” value is 10.9%. The same measure, in the same setting: for `CCN1CCN(CCOc2ccccc2OCc2ccccc2)CC1` the value was 21.5%. As for `O=C(Oc1ccc2c(c1)OCO2)c1ccc(Br)c(S(=O)(=O)N2CCOCC2)c1`, the “inhibition” value is 5.16%.

As for `COc1cc(/C=N\Nc2cc(=O)n(C)c(=O)n2C)ccc1O`, the IC50 is 36 µM (active).

For `COc1cc2c(cc1NC(=S)Nc1cccc3ccccc13)oc1ccccc12`, the IC50 was 36.9 µM (active). Regarding `CCN(CC)c1ccc(C(=C2C=CC(=[N+](CC)CC)C=C2)c2ccc(N(CC)CC)cc2)cc1`, the IC50 was 45.3 µM (active). The same measure, in the same setting: for `COc1cc(C(=S)NC2CCCCC2)ccc1O` the value was 36.7 µM (active). Consider `CCCCN(C)C(=O)C1CCN(Cc2cccc(OCc3ccccc3)c2)CC1`, for which the “inhibition” value is 12.6%. For `Nc1nc(Sc2ccc([N+](=O)[O-])c3nonc23)c2[nH]cnc2n1`, the “inhibition” value was 0.9%. Still for that read-out and setting: for `CC1CN(CCOCCOc2ccccc2-c2ccccc2)CC(C)O1` (stereo not given) the value was 22%; for `CCCS(=O)(=O)N1CCN(Cc2ccco2)CC1`, 15.8%.

With `NS(=O)(=O)c1ccc(CCNCC(=O)N2CCC(Cc3ccccc3)CC2)cc1`, the “inhibition” value is 11.3%. In the case of `CN(C)/C=C1\NC(=S)N(c2ccccc2)C1=O`, the IC50 is 71.9 µM (active). With `Cc1[nH]c2ccccc2c1/C=N\NC(=O)CNc1ccc2c(c1)OCO2`, the “inhibition” value is 16.3%. On to `CC1CCN(CC(=O)Nc2ccc(S(=O)(=O)NC3CC3)cc2)CC1`, for which the “inhibition” value is 14.7%. `O=C(O)c1ccc(N/N=C/c2c[nH]c3ccccc23)cc1`: the IC50 was 47.5 µM (active). Take `O=[N+]([O-])c1cc(Br)c(O)c(C=Nc2ccc(N3CCOCC3)cc2)c1`: the IC50 is 13.4 µM (active). The same measure, in the same setting: for `CCOc1cc(/C=N/NC(=O)C(=O)NCc2cccnc2)ccc1O` the value was 51.2 µM (active); for `CCOc1cc(/C=C2\N=C3CCCCCN3C2=O)ccc1O`, 55.8 µM (active). For the compound `N#CC1(Nc2ccc(-c3ccc(NC4(C#N)CCCC4)cc3)cc2)CCCC1`, the IC50 is 11.6 µM (active).

Regarding `Cc1nc(C)c(CC(=O)N/N=C/c2ccc(O)cc2)c(=O)[nH]1`, the IC50 was 75.8 µM (active). As for `Cc1ccc(C(C)C)c(OCCCCN2CCNCC2)c1`, the “inhibition” value is 25.1%. Same read-out and setting: for `O=C(CNC1CC1)Nc1cc(C(F)(F)F)ccc1Cl` the value was 17.2%; for `O=c1c2ccccc2sn1-c1ccccc1F`, 25.3%.

In the case of `CN1CCc2c1nc1ccccc1c2NC(=O)CN1CCCC1`, the “inhibition” value is 12.3%. In the case of `Brc1cccc(OCCN2CCOCC2)c1`, the “inhibition” value was 17.5%.

With `C/C(=N\Nc1ccc(S(=O)(=O)N2CCCCC2)cn1)c1ccc(O)cc1`, the IC50 was 20 µM (active). Still for that read-out and setting: as for `Nc1ccc2c(c1)Cc1cc(N)c(Br)cc1-2`, the figure is 7.05 µM (active). Turning to `CN(C)c1cc(NC(=O)CN2CCCC2)c2ccccc2n1`, the “inhibition” value was 28.4%. As to `COc1ccc(Oc2cn[nH]c2-c2ccc(O)cc2O)cc1`, the IC50 is 29.9 µM (active). Turning to `CCOc1cc(/C=C2/NC(=O)N(Cc3ccccc3F)C2=O)ccc1O`, the IC50 was 50 µM (active). For the compound `COc1ccc2c(c1)Sc1ccccc1N2`, the IC50 was 34.1 µM (active). With `Cc1ccc(CN2CCN(CC3CC4C=CC3C4)CC2)cc1` (stereo not given), the “inhibition” value is 13.1%.

Regarding `OCCN1CCN(C(=S)Nc2cccc(C(F)(F)F)c2)CC1`, the “inhibition” value was 18.4%. Turning to `Cc1ccsc1/C=N/Nc1cccc(C(=O)O)c1`, the IC50 is 72.9 µM (active). As for `COc1cc(/C=N/NC(=O)c2cc(-c3c(C)nn(-c4ccccc4)c3C)n[nH]2)ccc1O`, the IC50 is 38.8 µM (active).

On to `CN1CCN(CCCN2c3ccccc3Sc3ccc(Cl)cc32)CC1`, for which the IC50 is 83.1 µM (active). For `COc1cc(C2NC(=O)C(C#N)=C(Nc3cccc(C)c3)S2)ccc1O` (stereo not given), the “inhibition” value was 17.9%. For the compound `CCN(CC)S(=O)(=O)c1ccc(N/N=C/c2ccc(O)cc2O)nc1`, the half-inhibitory concentration (IC50) is 29.4 µM (active). Take `CCC(CC)N1CCN(C(=O)c2cccc(Cl)c2)CC1`: the “inhibition” value was 16.6%.

With `COc1cc(/C=N/NC(=O)c2nonc2C)ccc1O`, the IC50 was 25.6 µM (active). The same measure, in the same setting: for `O=C1N/C(=C\c2ccc(O)cc2)C(O)=C1C=NCc1ccccc1` the value was 16 µM (active). As to `CCc1nnc(N/N=C/c2cc(Br)c(O)cc2O)n1N`, the IC50 is 72.7 µM (active). Still for that read-out and setting: as for `COc1cc(/C=N/Nc2nncn2/N=C/c2ccc(O)c(OC)c2)ccc1O`, the figure is 39 µM (active). On to `COc1ccc2c(c1)-c1nc(N)sc1CC2`, for which the IC50 was 42.2 µM (active). Regarding `C=CCc1ccc(OCCOCCNCCCC)c(OC)c1`, the “inhibition” value was 16.3%.

As for `CC(C)c1ccc(/C=N/N2CCCCC2)cc1`, the “inhibition” value was 15.9%.

With `CC(C)C1=Nc2cccc3cccc(c23)N1`, the IC50 was 26.5 µM (active). Regarding `COc1ccc(-n2sc3ccc(F)cc3c2=O)cc1`, the “inhibition” value was 22.9%. `COc1ccc(S(=O)(=O)/N=C2\C=C(Nc3ccc(O)cc3)C(=O)c3ccccc32)cc1`: the IC50 is 52 µM (active). Same read-out and setting: for `CN1CCN(/N=C/c2nc(-c3ccc(Cl)cc3)n3ccccc23)CC1` the value was 41.9 µM (active); for `Cc1cccc(N2CCC(N=CN(C)C)=N2)c1`, 27.8 µM (active); for `Oc1ccc(Cc2ccccc2Cl)c(O)c1`, 60.2 µM (active). As to `O=C(CN1CCOCC1)Nc1ccc2c(c1)OCCO2`, the “inhibition” value is 14.5%. Regarding `N#C/C(=C/c1ccc(N2CCCCCC2)o1)c1ccc(Cl)cc1`, the “inhibition” value is 6.82%. Regarding `Nc1nc2cc(S(=O)(=O)NC3=NCCCCC3)ccc2s1`, the “inhibition” value is 1.02%. For the compound `COc1ccc2c(/C=N/Nc3ccc(C(=O)O)cc3)c[nH]c2c1`, the IC50 was 58.5 µM (active). For `COC(=O)c1ccc2c(c1)C(C)(C)C(/C=C/c1ccc(OC)c(OC)c1OC)=[N+]2C`, the “inhibition” value is -4.4%.

Turning to `CCCCCCCCCCCCCCCC(O)C[N+](C)(C)CCO` (stereo not given), the “inhibition” value is -8.37%.

For the compound `COc1ccc(NC2CCCN(C(=O)CCc3cccc(F)c3)C2)cc1` (stereo not given), the IC50 is 72.9 µM (active).

As to `c1cc2c(cc1CNc1ccc(N3CCOCC3)cc1)OCO2`, the IC50 is 4.31 µM (active).
